Screens as filed in PubChem BioAssay.
697 NFkB inh: inhibitors of PMA/ionomycin-induced NF-kB reporter, 697 cells, primary screen, B-cell NF-kB inhibitor project, cell-based, luminescence, uHTS. 697 B-cell NF-kB luciferase reporter, 16 h. inhibition, % at 4 µM. 330,000 tested, 0.33% active; in the data active = inhibition above about 35%
Mdm2 MdmX PPI: inhibitors of human Mdm2-MdmX association, primary screen, cell-based, luminescence, split luciferase, SaOS-2, uHTS; Protein Mdm4 (Homo sapiens) + E3 ubiquitin-protein ligase Mdm2 (Homo sapiens), …; SaOS-2 split-luciferase Mdm2/MdmX complementation; inhibition, % at 8 µM; 330,000 tested, 3% active; AID 485346, 2010;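 active = inhibition of at least 50% at 8 µM in the primary screen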
Target sequence (O15151 whole entry, looked up): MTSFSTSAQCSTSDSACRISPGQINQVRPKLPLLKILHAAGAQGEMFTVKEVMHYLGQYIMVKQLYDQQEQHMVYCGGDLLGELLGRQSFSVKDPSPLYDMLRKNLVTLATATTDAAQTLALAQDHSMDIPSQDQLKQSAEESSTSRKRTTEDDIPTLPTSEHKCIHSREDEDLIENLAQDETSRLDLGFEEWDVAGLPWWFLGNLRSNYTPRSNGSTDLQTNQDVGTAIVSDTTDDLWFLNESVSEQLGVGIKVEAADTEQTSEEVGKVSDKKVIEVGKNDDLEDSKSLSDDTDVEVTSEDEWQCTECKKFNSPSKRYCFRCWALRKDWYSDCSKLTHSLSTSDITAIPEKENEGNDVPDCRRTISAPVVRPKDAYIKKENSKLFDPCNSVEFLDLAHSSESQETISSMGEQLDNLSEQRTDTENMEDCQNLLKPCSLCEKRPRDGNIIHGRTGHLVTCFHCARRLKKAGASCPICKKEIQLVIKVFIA
Target sequence (Q00987 whole entry, looked up): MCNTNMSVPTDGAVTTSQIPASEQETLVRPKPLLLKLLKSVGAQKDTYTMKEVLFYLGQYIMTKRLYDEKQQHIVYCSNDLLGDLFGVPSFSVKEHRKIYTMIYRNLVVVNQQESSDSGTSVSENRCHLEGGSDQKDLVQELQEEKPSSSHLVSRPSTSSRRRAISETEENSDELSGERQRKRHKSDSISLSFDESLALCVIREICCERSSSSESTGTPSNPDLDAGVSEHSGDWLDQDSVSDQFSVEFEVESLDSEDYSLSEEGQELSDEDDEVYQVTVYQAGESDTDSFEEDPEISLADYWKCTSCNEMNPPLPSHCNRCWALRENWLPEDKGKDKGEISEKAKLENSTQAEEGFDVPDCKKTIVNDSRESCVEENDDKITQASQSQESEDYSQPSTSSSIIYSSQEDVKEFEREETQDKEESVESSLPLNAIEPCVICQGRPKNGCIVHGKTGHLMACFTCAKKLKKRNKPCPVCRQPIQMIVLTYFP
Gli-Sufu block: Gli-Sufu pathway antagonists, primary screen, luciferase luminescence, Sufu-KO-LIGHT cells, uHTS. Sufu-KO-LIGHT fibroblasts, Gli luciferase reporter luminescence. inhibition, % at 5 µM. 340,000 tested, 0.74% active. AID 588413, 2011;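 active = inhibition above about 55%, limit read from the data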
Jurkat NFkB inh: inhibitors of induced NF-kB luciferase reporter, primary screen, TCR NF-kB activation inhibitor project, cell-based, luminescence, uHTS; Jurkat, PMA/ionomycin-induced NF-kB luciferase reporter; inhibition, % at 4 µM; 330,000 tested, 0.53% active; AID 435003, 2010; in the data active = inhibition above about 50%
KLF5 inh: KLF5 expression inhibitors, primary screen, DLD-1 cells, luminescence; DLD-1 KLF5 promoter-luciferase reporter; inhibition, % at 5 µM; 290,000 tested, 0.23% active;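 active = inhibition above a per-plate limit of that plate's mean compound inhibition plus 3 SD, cut at about 60% in these data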;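 also: higher means less KLF5 promoter-driven luciferase light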
aSyn UTR inh: MLPCN primary screen, SNCA 5' untranslated region. inhibition, % (tested at 7.5 µM). alpha-synuclein 5'UTR reporter, inhibitor activity. 300,000 tested, 0.82% active. AID 1813, 2009; in the data active = inhibition above about 60%;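 also: H4 neuroglioblastoma cells stably carrying SNCA 5'UTR luciferase fusion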
Mdm2-MdmX conf: Mdm2-MdmX complex disruptors, retested hits, confirmation, luminescence, single concentration. shares compounds with Mdm2 MdmX PPI. 10,000 tested, 55% active. AID 489028, 2010. inhibition, % at 8 µM. Mdm2-MdmX binding, luminescent assay; in the data active = inhibition above about 40%
Full FLuc ctr: full-length luciferase signal inhibition, confirmation, counter-screen for Mdm2/MdmX interaction inhibitor project, cell-based, single concentration, SaOS-2 | shares compounds with Mdm2 MdmX PPI | SaOS-2 full-length luciferase counterscreen, luminescence | inhibition, % at 8 µM | 6,200 tested, 77% active | AID 504607, 2011;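 active = mean inhibition at 8 µM reaching about 37%, which flags the compound as non-specific, limit read from the data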;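 also: p53-null SaOS-2 cells with luciferase driven by a doxycycline-inducible promoter; compound on cells about two nights before reading with doxycycline added after day one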
Numbers stand for hits. The list is not random: actives were taken first. Their share in the collection is about 4.1%.

COc1ccccc1OCC(=O)Nc1cc(S(=O)(=O)N2CCOCC2)ccc1N1CCCCC1 was read as 697 NFkB inh inactive, Mdm2 MdmX PPI inactive, Gli-Sufu block inactive and Jurkat NFkB inh inactive.
`COc1ccccc1-c1cc2nc(C)c(CCC(=O)NCc3ccc(F)cc3)c(C)n2n1` gave 697 NFkB inh inactive, Mdm2 MdmX PPI inactive, Gli-Sufu block inactive, Jurkat NFkB inh inactive, KLF5 inh inactive and aSyn UTR inh inactive.
`Cc1c(Cl)c([N+](=O)[O-])nn1CC(=O)N1CCN(Cc2ccccc2)CC1` gave 697 NFkB inh inactive, Mdm2 MdmX PPI inactive, Gli-Sufu block inactive, Jurkat NFkB inh inactive, KLF5 inh inactive and aSyn UTR inh inactive.
O=S(=O)(CCSc1nc2ccccc2s1)c1nc2ccccc2s1 was read as 697 NFkB inh inactive, Mdm2 MdmX PPI 99, Gli-Sufu block inactive, Jurkat NFkB inh inactive, KLF5 inh inactive, aSyn UTR inh inactive, Mdm2-MdmX conf 83 and Full FLuc ctr 55.
CC(=O)Nc1ccc(-c2csc(Nc3cc(C)ccn3)n2)cc1 was read as 697 NFkB inh inactive, Mdm2 MdmX PPI inactive, Gli-Sufu block inactive, Jurkat NFkB inh inactive, KLF5 inh inactive and aSyn UTR inh inactive.
Screening CCN(CC(=O)NCc1cccs1)c1ccc(S(=O)(=O)N2CCN(C)CC2)cn1 returned 697 NFkB inh inactive, Mdm2 MdmX PPI inactive, Gli-Sufu block inactive, Jurkat NFkB inh inactive, KLF5 inh inactive and aSyn UTR inh inactive.
`Cc1c(C(C)(C)C)s/c(=N/S(=O)(=O)c2ccccc2)n1C` gave 697 NFkB inh inactive, Mdm2 MdmX PPI inactive, Gli-Sufu block inactive, Jurkat NFkB inh inactive, KLF5 inh inactive and aSyn UTR inh inactive.
Screening O=C1c2cccc3c([N+](=O)[O-])ccc(c23)C(=O)N1CCc1ccccn1 returned 697 NFkB inh inactive, Mdm2 MdmX PPI 96, Gli-Sufu block inactive, Jurkat NFkB inh inactive, KLF5 inh inactive, aSyn UTR inh inactive and Mdm2-MdmX conf inactive.
CC[C@]12c3[nH]c4cc(-c5ccco5)ccc4c3CCN1C(=O)[C@@H](CC(=O)NC/C=C(\C)CCC=C(C)C)C[C@@H]2C(=O)N1CCN(C(=O)C2CC2)CC1 was read as 697 NFkB inh inactive, Mdm2 MdmX PPI inactive and Gli-Sufu block inactive.
Screening CCC(=NCCc1c(C)[nH]c2ccccc12)C1=C(O)CC(c2ccccc2)CC1=O (centres undefined) returned 697 NFkB inh inactive, Mdm2 MdmX PPI 71, Gli-Sufu block inactive, Jurkat NFkB inh inactive, KLF5 inh inactive, aSyn UTR inh inactive, Mdm2-MdmX conf 52 and Full FLuc ctr 50.
`CCN(CC)c1ccc(/C=N\NC(=O)c2cccc3cc[nH]c23)cc1` gave 697 NFkB inh inactive, Mdm2 MdmX PPI 50, Gli-Sufu block inactive, Jurkat NFkB inh inactive, KLF5 inh inactive, aSyn UTR inh inactive and Mdm2-MdmX conf inactive.
COc1ccc(OC)c(C(=O)/C=C/c2ccccc2C(F)(F)F)c1 was read as 697 NFkB inh inactive, Mdm2 MdmX PPI 89.0, Gli-Sufu block inactive, Jurkat NFkB inh inactive, KLF5 inh inactive, aSyn UTR inh inactive, Mdm2-MdmX conf 65.2 and Full FLuc ctr inactive.
O=[N+]([O-])c1ccc(O)c(/C=N/Nc2ncnc3c2cnn3-c2ccccc2)c1 was read as 697 NFkB inh inactive, Mdm2 MdmX PPI 91, Gli-Sufu block 58, Jurkat NFkB inh inactive, KLF5 inh inactive, aSyn UTR inh 66, Mdm2-MdmX conf 91 and Full FLuc ctr inactive.
Screening CN1CCN(NC(=O)c2cc(Br)ccc2Cl)CC1 returned 697 NFkB inh inactive, Mdm2 MdmX PPI inactive, Gli-Sufu block inactive, Jurkat NFkB inh inactive, KLF5 inh inactive and aSyn UTR inh inactive.
Screening O=C(CNS(=O)(=O)c1ccc(Cl)c(C(F)(F)F)c1)NC1CCCCCC1 returned 697 NFkB inh inactive, Mdm2 MdmX PPI inactive, Gli-Sufu block inactive and Jurkat NFkB inh inactive.
`COc1cc(OC)cc(C(=O)O/N=C(\N)c2cccc(C)c2)c1` gave 697 NFkB inh inactive, Mdm2 MdmX PPI 72.6, Gli-Sufu block inactive, Jurkat NFkB inh inactive, KLF5 inh inactive, aSyn UTR inh inactive, Mdm2-MdmX conf 43.8 and Full FLuc ctr 105.0.
C/C(CC(=O)Nc1ccccn1)=N\NC(=O)c1ccccc1 was read as 697 NFkB inh inactive, Mdm2 MdmX PPI inactive, Jurkat NFkB inh inactive, KLF5 inh inactive and aSyn UTR inh inactive.
For O=C(c1ccc(Br)o1)N1CCN(c2ccc3nnc(-c4ccccc4)n3n2)CC1 the results were 697 NFkB inh inactive, Mdm2 MdmX PPI 57.9, Gli-Sufu block inactive, Jurkat NFkB inh inactive, KLF5 inh inactive, aSyn UTR inh inactive and Mdm2-MdmX conf inactive.
CCOc1c(Br)cc(CNc2ccc3c(c2)OCCO3)cc1OC was read as 697 NFkB inh inactive, Mdm2 MdmX PPI 71, Gli-Sufu block inactive, Jurkat NFkB inh inactive, KLF5 inh inactive, aSyn UTR inh 97, Mdm2-MdmX conf 58 and Full FLuc ctr 57.
For CC(=O)Nc1nnc(SCC(=O)Nc2ccc(N3CCOCC3)c(Cl)c2)s1 the results were 697 NFkB inh inactive, Mdm2 MdmX PPI 59.1, Gli-Sufu block inactive, Jurkat NFkB inh inactive, KLF5 inh inactive, aSyn UTR inh inactive and Mdm2-MdmX conf inactive.
Screening N#C/C(C(=O)NCCc1ccccc1)=C1/N=C(NC(=O)c2cccs2)c2ccccc21 returned 697 NFkB inh inactive, Mdm2 MdmX PPI inactive, Gli-Sufu block inactive, Jurkat NFkB inh inactive, KLF5 inh inactive and aSyn UTR inh inactive.
For O=C(N/N=C/c1ccc(O)cc1)/C(=C/c1ccccc1)CCO the results were 697 NFkB inh inactive, Mdm2 MdmX PPI inactive, Gli-Sufu block inactive, Jurkat NFkB inh inactive, KLF5 inh inactive and aSyn UTR inh inactive.
`CCN(CC)CCNc1ncnc2c1[nH]c1ccc(OC)cc12` gave 697 NFkB inh inactive, Mdm2 MdmX PPI inactive, Jurkat NFkB inh inactive, KLF5 inh inactive and aSyn UTR inh inactive.
Nc1c(C(=O)c2ccccc2O)cnn1-c1ccc(S(=O)(=O)N2CCOCC2)cc1[N+](=O)[O-] was read as 697 NFkB inh inactive, Mdm2 MdmX PPI 70, Jurkat NFkB inh inactive, KLF5 inh inactive, aSyn UTR inh inactive and Mdm2-MdmX conf inactive.
Screening CC(=NNC(=S)Nc1ccc(C)cc1)c1ccccn1 returned Gli-Sufu block inactive.
Cc1ccc(CS(=O)Cc2ccc(C(=O)N3CCN(C4CCCCC4)CC3)o2)cc1 (centres undefined) was read as 697 NFkB inh inactive, Mdm2 MdmX PPI inactive, Gli-Sufu block inactive, Jurkat NFkB inh inactive, KLF5 inh inactive and aSyn UTR inh inactive.
